Bioassay records (PubChem BioAssay)
SMN2 splice enh – qHTS Assay for Enhancers of SMN2 Splice Variant Expression | HEK293 SMN2-luciferase splicing reporter, luminescence, 30-36 h | Potency, µM (titrated, usually from 46.1 µM), for the others: at the highest dose activity change, positive = activation, hits mostly activators | 2.8% of 210,000 active | AID 1458, 2008; note: % of control where 0% means no effect; nearly all actives have a fitted effect of over 55% in size
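qHTS luciferase splicing reporter: luminescence rises when SMN2 exon 7 is included in transfected HEK293 cells. Compound exposure lasted 30-36 h at 37C, with 4.5 mM final sodium butyrate as control, followed by a ONE-Glo read.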
ELG1 genotox – qHTS screen for small molecules that induce genotoxicity in human embryonic kidney (HEK293T) cells expressing luciferase-tagged ELG1; HEK293T ELG1-luciferase reporter, luminescence, 16 h; Potency, µM (top dose mostly 46 µM), for inactives: at the highest dose activity change, positive = activation, usual class: activators; 1.3% of 330,000 active; AID 504466, 2011; note: % of control where 0% means no effect; nearly all actives have a fitted effect of over 60% in size
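HEK293T cells expressing luciferase-tagged ELG1 were exposed to compound or DMSO vehicle for 16 hr at 37 °C and 5% CO2. Luciferase activity was then measured with ONE-Glo after 30 min at room temperature.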
KinaseGlo FLuc – Counterscreen for Luciferase (Kinase-Glo TM) Inhibition; Luciferin 4-monooxygenase (Photuris pensylvanica), Q27757; Kinase-Glo luciferase, ATP luminescence, 8 min; Potency, µM (top dose mostly 38.3 µM), inactives show at the top dose activity change, negative = inhibition, hits mostly inhibitors; 0.28% of 200,000 active; note: % is set by controls: 0 for no effect and ±100 for the full control effect; nearly all actives have a fitted effect of over 60% in size
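Recombinant Kinase-Glo luciferase, 10 uM ATP (linear range), luciferin; imidazole pH 7.2 / KCl / MgCl2 / Tween / BSA buffer; 8 min RT; luminescence.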
NPC1 promoter act – qHTS Assay for NPC1 Promoter Activators; Huh7 NPC1 promoter luciferase reporter, 24 h; AID 485313, 2010; Potency, µM (doses to about 9.22 µM), inactives show at the highest dose activation, most hits filed as activators; 2.4% of 320,000 active; note: % of control where 0% means no effect; nearly all actives have a fitted effect of over 60% in size
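Stably transfected Huh7 (NPC1 promoter→luciferase), 1500 cells/well in Opti-MEM + 10% FBS, 2 h settle, then compound 24 h at 37 °C. Luminescence after 10 min with Amplite reagent.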
Rab9 prom act – qHTS Assay for Rab9 Promoter Activators; Huh7 Rab9 promoter-luciferase reporter, luminescence, 24 h; AID 485297, 2010; Potency, µM (highest dose often 9.22 µM), for inactives: at the top dose activation, negative = inhibition, hits mostly activators; 2.8% of 320,000 active; note: % of control where 0% means no effect; nearly all actives have a fitted effect of over 60% in size
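Cell-based reporter: Huh7 stable for Rab9 promoter-driven luciferase, plated in reduced-serum medium with 10% FBS at 1500 cells/well, compound-treated 24 h at 37 °C, luminescence read after 10 min reagent.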
FLuc counter – qHTS profiling assay for firefly luciferase inhibitor/activator using purifed enzyme and Km concentrations of substrates (counterscreen for miR-21 project) | 6.9% of 360,000 active | Luciferin 4-monooxygenase (Photinus pyralis), P08659 | purified FLuc, Km substrates, luminescence inhibition | Potency, µM (top dose mostly 57.5 µM), for inactives: at the highest dose activity change, negative = inhibition, usual class: inhibitors;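 note: plate controls were vehicle for no effect and reference inhibitor for full effect; nearly all actives have a fitted effect of over 55% in size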
Target sequence (P08659 whole entry, looked up): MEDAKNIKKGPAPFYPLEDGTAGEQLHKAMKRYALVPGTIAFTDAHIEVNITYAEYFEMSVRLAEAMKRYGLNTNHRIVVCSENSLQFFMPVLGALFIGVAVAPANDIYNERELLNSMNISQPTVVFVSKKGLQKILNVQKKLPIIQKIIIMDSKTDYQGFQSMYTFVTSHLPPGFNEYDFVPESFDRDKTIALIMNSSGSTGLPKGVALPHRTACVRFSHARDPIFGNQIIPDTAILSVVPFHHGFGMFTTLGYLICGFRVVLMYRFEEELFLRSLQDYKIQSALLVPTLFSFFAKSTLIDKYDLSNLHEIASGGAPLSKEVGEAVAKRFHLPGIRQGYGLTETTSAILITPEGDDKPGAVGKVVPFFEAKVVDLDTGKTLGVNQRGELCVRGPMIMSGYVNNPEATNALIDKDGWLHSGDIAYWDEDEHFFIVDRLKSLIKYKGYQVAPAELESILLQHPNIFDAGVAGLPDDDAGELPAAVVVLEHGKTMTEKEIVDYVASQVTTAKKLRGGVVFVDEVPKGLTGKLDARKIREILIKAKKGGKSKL
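Biochemical qHTS of compounds, final roughly 60 µM downward over six points, against 10 nM purified firefly luciferase using Km concentrations of substrates (10 uM D-luciferin, 10 uM ATP) in Tris acetate pH 7.5 buffer; luminescence output.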
Starred values were filed as active, the others as inactive; ? = inconclusive; nt = no result given; [ ] = remark or other dose. Most compounds without a hit are left out; they make up all but 7.5% or so of the library. Calls come from the whole dose curve; as a rule, active = well fitted curve in the direction sought with a large enough effect; inconclusive = small, poorly fitted or top-dose-only effect, or another doubt; inactive = no such curve, though single readings can be large; an effect the other way counts as inactive or inconclusive. Potency is the fitted concentration of half-maximal effect.

SMILES	SMN2 splice enh	ELG1 genotox	KinaseGlo FLuc	NPC1 promoter act	Rab9 prom act	FLuc counter
O=C(O)CCC(=O)Nc1ccc(N2CCCCCC2)cc1	?	-0.2%	1.8%	9.9%	-3.7%	19µM*
Cc1ccc(C)c(C(=O)COC(=O)c2ccccc2N2C(=O)C3C4CCC(C4)C3C2=O)c1 (stereo not given)	-7.0%	-5.8%	-0.1%	14.3%	6.4%	7.57µM*
Cc1ccc(NC(=O)c2ncc(Cl)c(Cl)c2Cl)cc1C	?	?	-4.6%	-3.4%	2.82µM*	-15.0%
CCOc1ccc(CC(=O)NCCc2csc(-c3ccc(C(F)(F)F)cc3)n2)cc1	nt	nt	nt	nt	nt	0.2%
CC1(C)CC(=O)c2sc(NC(=O)c3ccccc3)nc2C1	12.6µM*	?	-15.2%	0.447µM*	0.708µM*	1.9µM*
O=C(NNC(=O)c1cc(Cl)ccc1O)c1cccs1	nt	9.3%	nt	25.9%	24.6%	21.3µM*
Cc1ccccc1C(=O)NCC(=O)OC1CCCCC1=O (stereo not given)	nt	-0.5%	nt	-2.7%	-0.6%	4.6%
O=C(Nc1ccc(NC(=O)c2cccs2)cc1)c1ccc2c(c1)OCCO2	nt	?	nt	-3.5%	-15.7%	-7.2%
CCC(C)NC(=O)CSc1nnc(-c2ccc(Cl)cc2)n1N (stereo not given)	-8.2%	-3.2%	1.9%	-5.8%	-4.7%	-2.4%
O=C(COc1ccc(Cl)cc1)Nc1ccc(-c2nc3ccccc3s2)c(O)c1	21.3%	nt	nt	nt	nt	-7.7%
CCCC(=O)Nc1ccc(NC(=O)c2ccccc2)nc1	nt	?	nt	0.316µM*	0.282µM*	4.78µM*
Cc1cccc(NC(=O)CSc2nc3nc(C)cc(C)n3n2)c1	nt	-4.5%	nt	-0.1%	-4.5%	2.8%
O=C(CN1C(=O)/C(=C/c2ccc(Cl)cc2)SC1=S)NC1C=CS(=O)(=O)C1 (stereo not given)	nt	1.0%[9.26 µM]	nt	-7.2%	0.6%	-7.2%
O=C(Nc1nc2c(s1)CCCC2)c1ccc(N2C(=O)CCC2=O)cc1	nt	?	nt	?	?	19µM*
CCOc1ccc(Nc2nc(N)nc(CSC(=S)N3CCOCC3)n2)cc1	nt	5.0%	nt	2.82µM*	29.4%	?
CCN(C[C@H]1N[C@@](Cc2ccccc2)(C(=O)OC)[C@H]2C(=O)N(C)C(=O)[C@@H]12)S(=O)(=O)c1ccc(-c2ccccc2)cc1	nt	-9.1%	nt	nt	nt	nt
O=C(CSc1ncnc2c1cnn2-c1cccc(Cl)c1)NCC1CCCO1 (stereo not given)	nt	-14.2%	nt	-3.1%	3.5%	-7.0%
O=C1N/C(=N/S(=O)(=O)Cc2ccccc2)S/C1=C/c1ccc2c(c1)OCO2	nt	-1.6%	nt	-2.0%	-5.3%	26.9µM*
O=C(NNc1ncnc2c1cnn2-c1ccccc1)c1cccs1	-0.1%	13.8%	1.0%	-1.8%	0.8%	?
c1ccc(-c2ccc(-c3ccccn3)s2)nc1	nt	?	nt	?	3.98µM*	1.51µM*
Cc1noc(C(=O)Nc2ccc(Cl)cc2)c1Cl	nt	0.0%	nt	-0.8%	5.0%	-0.4%
CCn1c(SCC(=O)N2CCCCC2)nc2c(c1=O)SCC2	nt	-5.6%	nt	-3.2%	1.5%	-2.7%
COc1ccc2nc(SCC(=O)Nc3ccc4[nH]c(=O)[nH]c4c3)[nH]c2c1	nt	-1.8%	nt	1.3%	-2.1%	15.1µM*
O=c1[nH]c(C2CC2)nc2sc3c(c12)CCCC3	-3.4%	2.3%	-0.4%	-3.2%	-10.2%	-13.6%
O=C(O)Cc1cn(-c2ccccc2)nc1-c1ccccc1	-0.3%	0.0%	4.5%	2.3%	-5.7%	-22.9%
SMILES	SMN2 splice enh	ELG1 genotox	KinaseGlo FLuc	NPC1 promoter act	Rab9 prom act	FLuc counter
COc1ccc(NC(C#N)c2ccc(OC)cc2)cc1 (stereo not given)	-3.6%	?	-0.7%	-0.6%	0.4%	3.01µM*
COc1ccccc1Cc1nc2ccccc2[nH]c1=O	3.7%	nt	nt	nt	nt	-0.4%
COc1ccc(Cl)cc1NC(=O)c1nnn(CC(=O)Nc2ccc3c(c2)OCO3)c1N	nt	?	nt	-1.3%	0.4%	0.1%
Fc1ccccc1-n1ncc2c1ncn1nc(Cc3ccccc3)nc21	11.2µM*	nt	nt	nt	nt	6.01µM*
COc1ccc2c(c1)CC/C2=N\OC(=O)c1ccccc1C	-0.2%	?	-18.3%	?	?	1.51µM*
COCCc1nn2c(=O)cc(COC(=O)c3ccc4c(c3)OCO4)nc2s1	nt	nt	nt	nt	nt	-6.9%
N/C(=N\OC(=O)/C=C/c1ccccc1Cl)c1ccncc1	1.41µM*	6.2%	1.1%	1.26µM*	0.708µM*	0.849µM*
O=C(CNCc1ccc(Cl)cc1)Nc1ccc(C(=O)N2CCCCCC2)cc1	nt	-1.4%	nt	-0.2%	5.0%	1.7%
CSc1nnc(-c2cc[n+](C)cc2)n1CCO	0.1%	1.4%	0.8%	-3.7%	-4.0%	4.0%
NS(=O)(=O)c1cccc(NC(=O)c2cc3ccccc3o2)c1	nt	7.8%	-20.3%	?	?	2.13µM*
Cc1cc(OCC(=O)NC(Cc2ccc(Cl)cc2)C(=O)O)c2c(C)c(C)c(=O)oc2c1 (stereo not given)	nt	-1.7%	nt	-4.7%	-8.6%	3.2%
CCOc1ccc(NS(=O)(=O)c2c(C)nc3sc(CC)nn3c2=O)cc1	-23.4%	-2.7%	nt	-1.1%	-1.3%	-0.7%
COc1cc(NC(=O)c2ccc3c(c2)OCCO3)ccc1NC(=O)c1ccco1	nt	0.6%	-4.2%	22.4%	29.4%	3.38µM*
CCOc1cc(/C=N/NC(=O)CCn2nc(C)cc2C)ccc1O	nt	-1.2%	nt	-0.2%	-0.5%	0.3%
COc1ccc(C(c2sc3ncnn3c2O)N2CC(C)OC(C)C2)cc1OC (stereo not given)	24.1%	14.7%	-0.3%	-1.7%	-1.6%	19µM*
c1ccc(-c2noc(COc3ccc4c(c3)OCO4)n2)cc1	14.1µM*	9.2µM*	-5.2%	3.98µM*	2.82µM*	2.13µM*
O=C(c1ccccc1)c1cc(-c2ccccc2)on1	?	2.06µM*	11.2µM*	0.562µM*	0.631µM*	0.213µM*
CCOc1ccc(NC(=O)Nc2ccccc2C(N)=O)cc1	5.5%	2.0%	7.08µM*	7.7%	0.0%	1.2µM*
COc1cc(/C=N/NC(=O)c2cccc([N+](=O)[O-])c2)ccc1O	6.2%	0.2%	6.0%	-1.0%	8.4%	-16.6%
